{"source": "PubChem BioAssay AID1571", "about": "(National Center for Advancing Translational Sciences (NCATS), 2009)", "note": "Results filed as inconclusive are left out. Calls of active or inactive are those of the source. Calls come from the whole dose curve; as a rule, active = well fitted curve in the direction sought with a large enough effect; inconclusive = small, poorly fitted or top-dose-only effect, or effect the other way; inactive = flat fitted curve, though single readings scatter.", "data": [{"experiment": "Total Fluorescence Confirmation Counterscreen for Inhibitors of the Interaction of Thyroid Hormone Receptor and Steroid Receptor Coregulator 2, Fluorescein Fluoroprobe", "conditions": "TRbeta/SRC2-fluorescein mix, total fluorescence interference; series mostly up to 92.2 µM", "source_text": "NIH Molecular Libraries Probe Production Network [MLPCN] NIH Chemical Genomics Center [NCGC] MLPCN Grant: DK058080 Assay Provider: R. Kip Guy, St. Jude Children's Research Hospital NCGC Assay Overview: Thyroid receptor (TR) regulates many homeostatic processes including basal metabolism, cardiovascular function, body weight, and lipid trafficking. TR modulators are potential therapeutics for obesity and hyperlipidemias but current thyroid analogs have undesirable side effects, particularly cardiac stimulation. To identify inhibitors that specifically prevent the interaction of TR with the steroid receptor coregulator 2 (SRC2), a fluorescence polarization assay was screened (Arnold et al., 2006). This assay detects interaction of the ligand-binding domain of human TRbeta with a fluorescein labeled SRC2 peptide, corresponding to a 20 amino acid region of the nuclear receptor interaction domain. Total fluorescence (555 nm excitation and 632 nm emission) was measured to identify potential fluorescent and light absorbing compounds. Such compounds may be artifacts that interfere with the fluorescence polarization assay. This assay is a confirmation assay for AID 1479. Arnold, L. A.; Estebanez-Perpina, E.; Togashi, M.; Shelat, A.; Ocasio, C. A.; McReynolds, A. C.; Nguyen, P.; Baxter, J. D.; Fletterick, R. J.; Webb, P.; Guy, R. K. A high-throughput screening method to identify small molecule inhibitors of thyroid hormone receptor coactivator binding. Sci STKE 2006, p 13.\nNCGC Assay Protocol Summary: For screening, 5 uL/well 0.6 uM TRbeta and 20 nM SRC2 Fluorescein in protein buffer (20mM Tris hydrochloride, 100mM NaCl, 10% glycerol, 1mM EDTA, 0.01% NP-40, 1mM DTT, 1uM T3 and 5% DMSO) was dispensed into black solid 1536-well plates (Grenier) using a solenoid-based dispenser. Following transfer of 23 nL compound or DMSO vehicle by a pin tool, the plates were centrifuged 15 s at 1000 RPM and incubated 5 hr at ambient temperature. The plates were read by an Envision (Perkin Elmer) to detect fluorescence polarization of SRC2 Fluorescein (480 nm excitation and 535 nm emission). Data were normalized to unbound (all components except TRbeta) and bound SRC2 Fluorescein controls. Total fluorescence (TF) was calculated as follows: TF = S + 2P where S and P are fluorescence readings in the parallel and perpendicular channels, respectively. In this assay, we provide % activity data for each concentration as well as potencies for the active compounds.", "values": [{"smiles": "O=C(O)CC1OCC=C2CN3CCC45C6=CC(=O)C(=O)C([N+](=O)[O-])=C6NC4C1C2CC35", "note": "(stereo not given)", "outcome": "inactive"}, {"smiles": "CN1CC[C@@]2(C)c3cc(O)ccc3N(C)C2O1", "note": "(stereo not given in full)", "outcome": "inactive"}, {"smiles": "COP(=S)(OC)Oc1ccc([N+](=O)[O-])cc1", "outcome": "inactive"}, {"smiles": "Cc1[nH]n(-c2ccccc2)c(=O)c1C(c1ccc([N+](=O)[O-])cc1)c1c(C)[nH]n(-c2ccccc2)c1=O", "outcome": "inactive"}, {"smiles": "CCn1nc(-c2cccs2)nc2c(=O)n(C)c(=O)nc1-2", "outcome": "inactive"}]}]}
